IL1B secr inh – qHTS for Inhibitors of Inflammasome Signaling: IL-1-beta AlphaLISA Primary Screen; THP-1 LPS/ATP IL-1B secretion, AlphaLISA, 16 h; active compounds read low; activity change, % at 57.5 µM; actives 4.7% (n = 360,000); in the data active = activity change below about -50%; inconclusive = mostly about -30% to -49%; also: % is scaled to controls: 0 for no effect and ±100 for the full control effect
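Secreted IL-1B measured by AlphaLISA bead assay after 16 h compound exposure of THP-1 cells; compounds (final up to 57.5 uM) added 1 h before LPS (250 ng/mL) and ATP (1.25 mM) stimulation; lower signal means less secretion.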
TDP1 cell CPT – qHTS for Inhibitors of human tyrosyl-DNA phosphodiesterase 1 (TDP1): qHTS in cells in presence of CPT; chicken DT40 Tdp1-/-;hTDP1 cells + 20 nM CPT, ATP luminescence, 48 h; Potency, µM (doses to about 46.2 µM), for the others: top-dose activity change, negative = growth inhibition, most hits filed as inhibitors; actives 12% (n = 420,000); also: potency is read from the fitted curve at half-maximal effect; % is scaled to controls: 0 for no effect and ±100 for the full control effect; nearly all actives have a fitted effect of over 55% in size
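Cell growth measured by CellTiter-Glo luminescence after a minimum 48 h, 37 C compound exposure with 20 nM CPT in Tdp1-knockout DT40 cells stably expressing hTDP1, seeded 400/well; qHTS titration format.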
TGFb SMAD3 inh – qHTS for Inhibitors of TGF-b | HepG2 CAGA-GFP TGF-b/SMAD3 reporter, GFP fluorescence, 18 h; TGF-beta stimulated, 500 pg/mL final | Potency, µM (series often up to 46.1 µM), for the others: at the top dose activity, negative = inhibition, most hits filed as inhibitors | actives 1.2% (n = 410,000); also: potency is read from the fitted curve at half-maximal effect; % is scaled to controls: 0 for no effect and ±100 for the full control effect; nearly all actives have a fitted effect of over 65% in size
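Inhibition of TGF-beta-driven CAGA-GFP reporter expression in HEPG2 cells is measured by cellular GFP fluorescence after 18 h stimulation with 500 pg/mL recombinant TGF-beta in 1% FBS medium at 37 degrees C.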
TDP1 block – qHTS Assay for Inhibitors of Tyrosyl-DNA Phosphodiesterase (TDP1); recombinant TDP1, AlphaScreen DNA substrate cleavage; Potency, µM (top dose mostly 130 µM), for the others: at the highest dose activity change, negative = inhibition, hits mostly inhibitors; actives 0.28% (n = 350,000); AID 485290, 2010; also: potency is read from the fitted curve at half-maximal effect; % is scaled to controls: 0 for no effect and ±100 for the full control effect; nearly all actives have a fitted effect of over 40% in size
Target sequence (Q9NUW8 whole entry, looked up): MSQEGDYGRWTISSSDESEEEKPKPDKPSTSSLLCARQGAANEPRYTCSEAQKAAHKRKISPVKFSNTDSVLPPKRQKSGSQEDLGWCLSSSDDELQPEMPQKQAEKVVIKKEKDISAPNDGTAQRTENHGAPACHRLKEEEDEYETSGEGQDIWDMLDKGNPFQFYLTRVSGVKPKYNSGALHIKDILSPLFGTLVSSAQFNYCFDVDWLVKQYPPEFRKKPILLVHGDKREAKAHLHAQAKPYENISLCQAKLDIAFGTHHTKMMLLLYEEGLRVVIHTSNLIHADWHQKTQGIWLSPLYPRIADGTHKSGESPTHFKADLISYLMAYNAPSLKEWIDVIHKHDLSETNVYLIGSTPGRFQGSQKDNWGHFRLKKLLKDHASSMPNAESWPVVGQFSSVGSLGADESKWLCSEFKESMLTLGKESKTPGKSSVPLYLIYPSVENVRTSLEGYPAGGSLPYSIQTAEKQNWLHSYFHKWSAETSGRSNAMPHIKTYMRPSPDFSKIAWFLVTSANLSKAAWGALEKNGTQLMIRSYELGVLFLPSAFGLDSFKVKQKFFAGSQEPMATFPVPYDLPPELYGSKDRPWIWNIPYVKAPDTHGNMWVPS
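Tdp1 1 nM final; 15 min RT w/ cpd; substrate 15 nM, 5 min; beads 10 ug/ml, 10 min; AlphaScreen read. Neg ctrl: no enzyme.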
HepG2 viability – qHTS for Inhibitors of TGF-b: Cytotox Counterscreen. HepG2 CAGA-GFP viability, ATP luminescence, 18 h. Potency, µM (doses to about 46.1 µM), inactives show at the highest dose activity change, negative = cytotoxicity, usual class: cytotoxic. actives 0.76% (n = 410,000); also: potency is read from the fitted curve at half-maximal effect
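CellTiter-Glo luminescence gave cytotoxicity after 18 hours at 37 degrees C. The cells were HepG2 CAGA-GFP in 1% FBS DMEM, stimulated with 500 pg/mL TGF-beta after compound addition. %Activity was normalised to no-cell wells (complete cell-killing) and DMSO (no toxicity), and curves were fitted and classified.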
DT40 TDP1 no CPT – qHTS for Inhibitors of human tyrosyl-DNA phosphodiesterase 1 (TDP1): qHTS in cells in absence of CPT; DT40 Tdp1-/- hTDP1 cells, no CPT, ATP luminescence, 48 h; Potency, µM (doses to about 46.2 µM), for inactives: at the top dose activity change, negative = growth inhibition, most hits filed as inhibitors; actives 15% (n = 420,000); AID 686978, 2013; also: potency is read from the fitted curve at half-maximal effect; % is scaled to controls: 0 for no effect and ±100 for the full control effect; nearly all actives have a fitted effect of over 55% in size
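Cells were dispensed at 400 per well, compounds added by pin tool, plates incubated ≥48 hr at 37 °C, then CellTiter-Glo added for 30 min at room temperature before luminescence reading. Line: DT40 Tdp1-/- complemented with hTDP1; camptothecin omitted.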
The depositor's hits bear a star; ? = inconclusive; . = not tested or not shown; [ ] = another dose, or the depositor's remark. Most compounds without a hit are left out; they make up all but 18% or so of the library. Unless noted, calls follow the shape of the dose curve; as a rule, active = well fitted curve in the direction sought with a large enough effect; inconclusive = small, poorly fitted or top-dose-only effect, or another doubt; inactive = no such curve, though single readings can be large; an effect the other way counts as inactive or inconclusive.

SMILES | IL1B secr inh | TDP1 cell CPT | TGFb SMAD3 inh | TDP1 block | HepG2 viability | DT40 TDP1 no CPT
N/C(=N\OC(=O)c1ccccc1Cl)c1cccc([N+](=O)[O-])c1 | 11 | -7% | -7% | . | -22% | ?
COc1cc(NC(=O)CN(C)S(=O)(=O)c2ccc3c(c2)CCCC(=O)N3)cc(OC)c1OC | . | . | -8% | -3% | -19% | .
OC(c1ccc(F)c(F)c1)c1nc(-c2ccoc2)cs1 (stereo not drawn) | -16 | ? | 10% | . | -33% | ?
CS(=O)(=O)N1CCc2cc(-c3csc(NCC4CCCO4)n3)ccc21 (stereo not drawn) | -68* | -25% | 5% | 4% | -7% | -27%
Cc1c(C(=O)Nc2ccc(C(C)C)cc2)sc2nc[nH]c(=O)c12 | . | 21µM* | 44% | 8% | -51% | 18µM*
CN1CCN(C2CN(Cc3cn(Cc4ccccc4)nn3)S(=O)(=O)C2)CC1 (stereo not drawn) | 22 | 3% | . | . | . | -7%
O=C(N/N=C/c1cc([N+](=O)[O-])ccc1O)c1cccc2ccccc12 | . | . | . | 1% | . | .
O=C(Nc1ccc(Nc2ccccc2)cc1)c1ccccc1 | -27 | ? | 3% | . | -44% | 21µM*
CC(C)(C)c1ccc(C(=O)Nc2ccc(Oc3cccnc3)nc2)cc1 | -73* | ? | -2% | 1% | -36% | 13µM*
O=C1c2ccccc2C(=O)c2c(NCc3cccnc3)cccc21 | -12 | ? | -19% | 11% | -21% | ?
COc1cccc(N2CCN(C(=O)c3ccc(Cn4c(=O)[nH]c5cc(OC)c(OC)cc5c4=O)cc3)CC2)c1 | . | 9.2µM* | ? | 9% | -53% | 4.1µM*
COc1cccc(NC(=O)CN(C)C(=O)Cc2n[nH]c(=O)c3ccccc23)c1 | 20 | -9% | 1% | -6% | 0% | 0%
C=CCCN(Cc1ccccc1)S(=O)(=O)c1cc(Br)ccc1Br | 16 | ? | ? | -17% | -1% | 15µM*
CCOc1ccc(S(=O)(=O)N(C)c2ccc(OCC(=O)NCC3CCCCC3)cc2)cc1 | ? | 16µM* | ? | -1% | -16% | 21µM*
N#CC[n+]1cccc(Br)c1 | . | 2% | -1% | . | 2% | 1%
COc1ccc(Br)cc1CN(C)C(=O)c1ccccc1OCc1c(C)noc1C | -65* | ? | -34% | 0% | 0% | 16µM*
COc1ccc(N/C=C/C(=O)c2sc(-c3ccccc3)nc2C)cc1 | -19 | 16µM* | 25% | 4% | -11% | 21µM*
C/C(=N\NC(=O)c1c(-c2ccccc2Cl)noc1C)c1cccc(NC(=O)C(C)C)c1 | -13 | ? | -10% | 3% | -26% | 23µM*
CCOc1ccc2oc(=O)cc(CN3CCN(Cc4ccc(F)cc4)CC3)c2c1 | . | 16µM* | -21% | -5% | -6% | 23µM*
CN1CCN(c2nc3c(c(=O)n(C)c(=O)n3C)n2Cc2ccccc2)CC1 | -6 | -10% | -4% | . | -22% | 12%
O=C(c1ccco1)N(CC1CCCO1)c1nc(-c2ccccc2)cs1 (stereo not drawn) | -10 | ? | -11% | 1% | -26% | 23µM*
CC(=O)c1cccc(Nc2cc(C)nc3ccccc23)c1 | 50 | ? | ? | -5% | -28% | -16%
COc1ccc(-c2nc(CS(=O)CC(=O)NC3CCC(C)CC3)c(C)o2)cc1OC (stereo not drawn) | ? | ? | 4% | 4% | -13% | -17%
Cn1cnc2c1c(=O)n(Cc1ccccc1)c(=O)n2C | -12 | -3% | 1% | 2% | 0% | -1%
CC(=O)Nc1ccccc1OCc1nnc(-c2ccc(Cl)cc2)o1 | -5 | 20% | -3% | 3% | -9% | ?
SMILES | IL1B secr inh | TDP1 cell CPT | TGFb SMAD3 inh | TDP1 block | HepG2 viability | DT40 TDP1 no CPT
CC(=O)Nc1cccc(-c2ccnc3c2CC(C)(C(=O)Nc2ccc(F)c(Cl)c2)O3)c1 (stereo not drawn) | 0 | ? | ? | . | -13% | ?
CS(=O)(=O)c1ccc(Cl)c(NC(=O)c2cc(S(=O)(=O)N3CCOCC3)ccc2N2CCCC2)c1 | -20 | -13% | -3% | 0% | -4% | -17%
O=C(NCc1ccccc1)C1CCN(c2nc(-c3ccccc3)nc3c2CCC3)CC1 | -5 | 18µM* | 2% | 5% | -26% | 21µM*
O=C1CCC2(CCCCC2)N1 | 19 | -2% | -2% | . | -1% | 3%
CCCCNC(=O)c1ccc(-c2nc(CS(=O)(=O)c3ccc(C)cc3)c(C)o2)cc1 | . | ? | 18% | 6% | 12% | ?
O/C(=C\c1ccc2ccccc2n1)c1ccncc1 | -17 | -27% | -12% | -5% | -47% | ?
CCCCN(C(=O)c1c(CC)noc1C)c1c(N)n(CCCC)c(=O)[nH]c1=O | 15 | -17% | 0% | -2% | 0% | -20%
CCN1CCN(C(=O)c2cc(COc3ccc(F)cc3F)on2)[C@@H](C)C1=O | 49 | -41% | -19% | 2% | -27% | 16µM*
O=C1ON=C(c2ccccc2)/C1=C/c1ccc(O)c(O)c1 | 0 | ? | 12% | . | -22% | ?
O=C(O)C1Cc2[nH]cnc2C(c2ccc(F)cc2)N1 (stereo not drawn) | -14 | 0% | -4% | 6% | 0% | -11%
COCCNc1nc(-c2cccc(OC)c2)nc2ccccc12 | . | 18µM* | . | 8%[56.1 µM] | . | 6.5µM*
O=C(CCNc1ccc(F)cc1)c1cccc([N+](=O)[O-])c1 | -16 | 16µM* | ? | 7% | -40% | 23µM*
CCc1sc(Nc2cccc(C)c2)nc1-c1cc2cccc(OC)c2oc1=O | . | ? | -5% | 4% | 2% | 21µM*
C/C(=N\O)c1noc(C)c1C(=O)Nc1nccs1 | 35 | ? | 3% | 3% | 1% | ?
